“And” between values parts separate entries of the source, which are not always exact repeats. Equal entries are not always repeated. Records with an inconclusive call do not appear. The source made the active and inactive calls. Calls follow the shape of the dose curve; as a rule, active = well fitted curve in the direction sought with a large enough effect; inconclusive = small, poorly fitted or top-dose-only effect, or another doubt; inactive = no such curve, though single readings can be large; an effect the other way counts as inactive or inconclusive.
Experiments:
[1] = qHTS of pediatric cancer cell lines to identify multiple opportunities for drug repurposing: Primary screen for TC32 cells (AID 1347089); settings: TC32 Ewing sarcoma viability, CellTiter-Glo luminescence, 48 h; series mostly up to 45.8 µM; also: nearly all actives have a fitted effect of over 60% in size; also: potency is read from the fitted curve at half-maximal effect
In short: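 TC32 cells, 500-1,000/well in growth medium, compound-treated 48 h at 37 °C; viability from CellTiter-Glo luminescence. Primary screen: MIPE 11-point (0.78 nM–46 µM final), NPC 8-point (0.59 nM–46 µM final); confirmatory at 11-point dilutions.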

[2] = qHTS of pediatric cancer cell lines to identify multiple opportunities for drug repurposing: Primary screen for DAOY cells (AID 1347090); settings: DAOY medulloblastoma viability, CellTiter-Glo luminescence, 48 h; series mostly up to 46 µM; also: nearly all actives have a fitted effect of over 55% in size; also: potency is read from the fitted curve at half-maximal effect
In short: (§1)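 Cell viability, CellTiter-Glo luminescence; 500-1,000 cells/well, 8- or 11-point titration, 48 h compound exposure at 37 degrees C, 5% CO2. Controls: DMSO neutral, bortezomib 2.3 µM final as positive.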

[3] = qHTS of pediatric cancer cell lines to identify multiple opportunities for drug repurposing: Primary screen for SJ-GBM2 cells (AID 1347091); settings: SJ-GBM2 viability, CellTiter-Glo luminescence, 48 h; series mostly up to 46 µM; also: potency is read from the fitted curve at half-maximal effect
In short: as §1

[4] = qHTS of pediatric cancer cell lines to identify multiple opportunities for drug repurposing: Primary screen for A673 cells (AID 1347092); settings: A673 Ewing sarcoma viability, CellTiter-Glo ATP luminescence, 48 h; series mostly up to 46 µM; also: nearly all actives have a fitted effect of over 45% in size; also: potency is read from the fitted curve at half-maximal effect
In short: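 A673 cells (500-1,000 cells/well) were treated 48 hours at 37 degrees C with compounds at 11-point (0.78 nM to 46 µM) or 8-point (0.59 nM to 46 µM) dilutions. Viability read by CellTiter-Glo luminescence; concentration-response curves fitted.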

[5] = qHTS of pediatric cancer cell lines to identify multiple opportunities for drug repurposing: Primary screen for NB-EBc1 cells (AID 1347095); settings: NB-EBc1 neuroblastoma viability, CellTiter-Glo luminescence, 48 h; series mostly up to 46 µM; also: potency is read from the fitted curve at half-maximal effect
In short: (§2)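 Viability was measured as metabolically active cells after 48 hours of treatment, read by CellTiter-Glo luminescence. Compounds were tested at multiple final concentrations, giving concentration-response curves.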

[6] = qHTS of pediatric cancer cell lines to identify multiple opportunities for drug repurposing: Primary screen for U-2 OS cells (AID 1347096); settings: U-2 OS viability, CellTiter-Glo luminescence, 48 h; series mostly up to 46 µM; also: nearly all actives have a fitted effect of over 50% in size
In short: (§3)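 Cells (500-1,000/well) rested 5 h, then received compounds for 48 h; metabolically active cells were measured by CellTiter-Glo luminescence. Final concentrations spanned up to 46 µM (MIPE, 11-point) or 0.59 nM-46 µM (NPC, 8-point) in primary screens, 11-point in follow-ups.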

[7] = qHTS of pediatric cancer cell lines to identify multiple opportunities for drug repurposing: Primary screen for Saos-2 cells (AID 1347097); settings: Saos-2 viability, CellTiter-Glo ATP luminescence, 48 h; series mostly up to 46 µM; also: nearly all actives have a fitted effect of over 40% in size; also: potency is read from the fitted curve at half-maximal effect
In short: as §2

[8] = qHTS of pediatric cancer cell lines to identify multiple opportunities for drug repurposing: Primary screen for SK-N-SH cells (AID 1347098); settings: SK-N-SH viability, CellTiter-Glo luminescence, 48 h; series mostly up to 57 µM; also: nearly all actives have a fitted effect of over 65% in size; also: potency is read from the fitted curve at half-maximal effect
In short: as §3

[9] = qHTS of pediatric cancer cell lines to identify multiple opportunities for drug repurposing: Primary screen for LAN-5 cells (AID 1347100); settings: LAN-5 neuroblastoma viability, CellTiter-Glo luminescence, 48 h; series mostly up to 46 µM; also: potency is read from the fitted curve at half-maximal effect
In short: as §3

[10] = qHTS of pediatric cancer cell lines to identify multiple opportunities for drug repurposing: Primary screen for Rh18 cells (AID 1347102); settings: Rh18 rhabdomyosarcoma viability, CellTiter-Glo luminescence, 48 h; series mostly up to 46 µM; also: nearly all actives have a fitted effect of over 65% in size
In short: as §3

[11] = qHTS of pediatric cancer cell lines to identify multiple opportunities for drug repurposing: Primary screen for RD cells (AID 1347104); settings: RD rhabdomyosarcoma viability, CellTiter-Glo luminescence, 48 h; series mostly up to 46 µM; also: nearly all actives have a fitted effect of over 55% in size; also: potency is read from the fitted curve at half-maximal effect
In short: as §2

[12] = qHTS of pediatric cancer cell lines to identify multiple opportunities for drug repurposing: Primary screen for control Hh wild type fibroblast cells (AID 1347106); settings: Hh wild-type fibroblast viability, CellTiter-Glo luminescence, 48 h; series mostly up to 46 µM; also: nearly all actives have a fitted effect of over 55% in size; also: potency is read from the fitted curve at half-maximal effect
In short: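 Viability after 48 h compound treatment at 37C, 500-1,000 cells/well, read as ATP luminescence with CellTiter-Glo. Primary screens used 11-point (MIPE, 0.78 nM-46 µM) or 8-point (NPC, 0.59 nM-46 µM) final concentrations; follow-up screens used 11-point dilutions.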

[13] = qHTS of pediatric cancer cell lines to identify multiple opportunities for drug repurposing: Primary screen for Rh30 cells (AID 1347107); settings: Rh30 rhabdomyosarcoma viability, CellTiter-Glo luminescence, 48 h; series mostly up to 46 µM; also: nearly all actives have a fitted effect of over 75% in size
In short: as §3

[14] = qHTS of pediatric cancer cell lines to identify multiple opportunities for drug repurposing: Primary screen for Rh41 cells (AID 1347108); settings: Rh41 rhabdomyosarcoma viability, CellTiter-Glo luminescence, 48 h; series mostly up to 46 µM; also: nearly all actives have a fitted effect of over 70% in size; also: potency is read from the fitted curve at half-maximal effect
In short: as §2

[15] = qHTS of pediatric cancer cell lines to identify multiple opportunities for drug repurposing: Primary screen for SK-N-MC cells (AID 1347093); settings: SK-N-MC viability, CellTiter-Glo luminescence, 48 h; series mostly up to 46 µM; also: potency is read from the fitted curve at half-maximal effect
In short: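 Metabolically active cells were quantified by ATP-dependent luminescence (CellTiter-Glo, 15 min at room temperature) following 48 h treatment. Cells had been plated at 500-1,000 per well and settled for 5 h beforehand.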

[16] = qHTS of pediatric cancer cell lines to identify multiple opportunities for drug repurposing: Primary screen for BT-37 cells (AID 1347094); settings: BT-37 viability, CellTiter-Glo luminescence, 48 h; series mostly up to 57.3 µM; also: potency is read from the fitted curve at half-maximal effect
In short: as §2

[17] = qHTS of pediatric cancer cell lines to identify multiple opportunities for drug repurposing: Primary screen for NB1643 cells (AID 1347099); settings: NB1643 neuroblastoma viability, CellTiter-Glo luminescence, 48 h; series mostly up to 46 µM; also: nearly all actives have a fitted effect of over 50% in size; also: potency is read from the fitted curve at half-maximal effect
In short: as §2

[18] = qHTS of pediatric cancer cell lines to identify multiple opportunities for drug repurposing: Primary screen for BT-12 cells (AID 1347101); settings: BT-12 viability, CellTiter-Glo luminescence, 48 h; series mostly up to 57.3 µM; also: nearly all actives have a fitted effect of over 25% in size; also: potency is read from the fitted curve at half-maximal effect
In short: as §3

[19] = qHTS of pediatric cancer cell lines to identify multiple opportunities for drug repurposing: Primary screen for MG 63 (6-TG R) cells (AID 1347105); settings: MG 63 (6-TG R) viability, CellTiter-Glo, 48 h; series mostly up to 46 µM; also: nearly all actives have a fitted effect of over 50% in size; also: potency is read from the fitted curve at half-maximal effect
In short: as §2

[20] = qHTS of pediatric cancer cell lines to identify multiple opportunities for drug repurposing: Primary screen for OHS-50 cells (AID 1347103); settings: OHS-50 osteosarcoma viability, CellTiter-Glo luminescence, 48 h; series mostly up to 57.3 µM; also: nearly all actives have a fitted effect of over 40% in size; also: potency is read from the fitted curve at half-maximal effect
In short: as §3

Measured: Potency

C=CC[C@]1(O)CC[C@H]2[C@@H]3CCC4=CC(=O)CCC4=C3C=C[C@@]21C
not listed: [15] | [16] | [17] | [18] | [19] | [20]
inactive: all other assays above

COc1ccc2[nH]cc(CCN(C(C)C)C(C)C)c2c1
active: [8] 36.1 µM
not listed: [7] | [20]
inactive: all other assays above

COc1ccc(C(=O)N2CCCC2=O)cc1
not listed: [15]
inactive: all other assays above

CCOC(=O)NC(C)(C)Cc1ccc(Cl)cc1
not listed: [7]
inactive: all other assays above

C#C[C@]1(O)C=C[C@H]2[C@@H]3CCC4=CC(=O)CC[C@@H]4[C@H]3CC[C@@]21CC
not listed: [5] | [7] | [20]
inactive: all other assays above

O=C(CBr)Nc1ccc(Cl)cc1C(=O)c1ccccc1F
not listed: [7] | [8] | [17] | [19] | [20]
inactive: all other assays above

COc1cc(CC#N)cc(OC)c1OC
not listed: [7] | [19]
inactive: all other assays above

c1ccc2nc(N3CCNCC3)ccc2c1
not listed: [8] | [15]
inactive: all other assays above

c1cc2c(c(N3CCNCC3)c1)OCCO2
not listed: [7]
inactive: all other assays above

Cc1ncc2n1-c1ccc(Cl)cc1C(c1ccccc1F)=NC2
not listed: [9] | [16] | [19] | [20]
inactive: all other assays above

O=C(N[C@H]1N=C(c2ccccc2F)c2cccc3c2N(CC3)C1=O)c1cc2ccccc2[nH]1
not listed: [7] | [17] | [19]
inactive: all other assays above

CC(C)=C[C@@H]1[C@@H](C(=O)OCc2coc(Cc3ccccc3)c2)C1(C)C
not listed: [7] | [15] | [19] | [20]
inactive: all other assays above

CCC1(c2cccc(O)c2)CCCCN(C)C1 (stereo not given)
not listed: [7]
inactive: all other assays above

CCC1(CC)C(=O)NC(=O)NC1=O
not listed: [7] | [15] | [17] | [19]
inactive: all other assays above

C[C@@H]1C[C@@H]([C@H](O)CC2CC(=O)NC(=O)C2)C(=O)[C@@H](C)C1
active: [1] 664 nM and 523 nM | [2] 1.06 µM and 1.18 µM | [3] 266 nM and 235 nM | [4] 668 nM and 372 nM | [15] 84.1 nM and 74.3 nM | [16] 437 nM and 385 nM | [5] 841 nM and 3.32 µM | [7] 1870 nM | [8] 4.86 µM and 8.57 µM | [17] 296 nM | [18] 777 nM and 611 nM | [20] 276 nM and 137 nM | [11] 473 nM and 235 nM | [14] 4690 nM
inactive: [12] | [13]

C[N+]1(C)[C@@H]2CC[C@H]1CC(OC(=O)C(CO)c1ccccc1)C2 (stereo not given in full)
not listed: [8] | [15] | [19]
inactive: all other assays above

CCS(=O)(=O)C(C)(C)S(=O)(=O)CC
not listed: [7]
inactive: all other assays above

O=C(O)Cc1ccccc1
not listed: [7] | [15] | [17] | [19]
inactive: all other assays above

CC(C)C(Br)C(=O)NC(N)=O (stereo not given)
not listed: [3] | [7]
inactive: all other assays above

O=c1n(Cl)c(=O)n(Cl)c(=O)n1Cl
not listed: [3] | [7]
inactive: all other assays above

O=C1CN2CCOC2(c2ccccc2Cl)c2cc(Cl)ccc2N1 (stereo not given)
not listed: [3] | [7] | [20]
inactive: all other assays above

COc1ccc(CN2CCNCC2)c(OC)c1OC
not listed: [3]
inactive: all other assays above

O=C(CCCN1CCC(n2c(=O)[nH]c3ccccc32)CC1)c1ccc(F)cc1
not listed: [3] | [18] | [20]
inactive: all other assays above

C[C@@H]1O[C@@H](O[C@@H]2C=C3CC[C@@H]4[C@H](CC[C@]5(C)[C@@H](c6ccc(=O)oc6)CC[C@]45O)[C@@]3(C)CC2)[C@H](O)[C@H](O)[C@H]1O
inactive: [13]
active: [1] 3.3 nM | [2] 2.1 nM | [4] 2.7 nM | [15] 1 nM | [16] 2.5 nM | [5] 11.9 nM | [7] 3.8 nM | [8] 0.0687 µM | [9] 10.6 nM | [18] 3.1 nM | [20] 2.5 nM | [11] 1.5 nM | [19] 1.7 nM | [12] 7.5 nM

CN(C)CCc1c[nH]c2ccccc12
not listed: [3] | [7] | [17] | [19] | [20]
inactive: all other assays above

CCOC(=O)c1ncn2c1CN(C)C(=O)c1c(I)cccc1-2
not listed: [3] | [7] | [19]
inactive: all other assays above
